Results published in PubChem BioAssay (EPA / NIEHS).
Values joined by “and” are separate entries in the source; they are usually repeats but may differ in a detail not shown here. Equal values may be shown once. Some compounds were tested as several samples or in several runs, with calls that do not always agree. Active and inactive are the calls of the source. The calls were made as follows: active = hit-call score of the fitted dose curve at least 0.9, where 1 is the maximum; inactive = score below 0.9.

assay: ATG_VDRE_CIS: Attagene CIS-FACTORIAL HepG2 Assay for human Vitamin D Receptor Element (VDRE) (AID 2282968); details: HepG2 VDRE cis-reporter transcription, actives raise or lower the signal
Description: ATG_CIS is a cell-based, multiplexed-readout assay that uses HepG2, a human liver cell line, with measurements taken at 24 hours after chemical dosing in a 24-well plate.ATG_VDRE_CIS is one of 52 assay component(s) measured or calculated from the ATG_CIS assay. It is designed to make measurements of mRNA induction, a form of inducible reporter, as detected with fluorescence intensity signals by Reverse transcription polymerase chain reaction (RT-PCR) and Capillary electrophoresis technology.Data from the assay component ATG_VDRE_CIS was analyzed into 1 assay endpoint. This assay endpoint, ATG_VDRE_CIS, was analyzed with bidirectional fitting relative to DMSO as the negative control and baseline of activity. Using a type of inducible reporter, measures of mRNA for gain or loss-of-signal activity can be used to understand the reporter gene at the transcription factor-level as they relate to the gene VDR. Furthermore, this assay endpoint can be referred to as a primary readout, because this assay has produced multiple assay endpoints where this one serves a reporter gene function. To generalize the intended target to other relatable targets, this assay endpoint is annotated to the nuclear receptor intended target family, where the subfamily is non-steroidal.
Human liver HepG2 cells are transiently transfected with multiple reporter transcription units (MRTUs) in 6-well plates using FuGene 6 reagent (Roche; 3 ml FuGene/1 mg DNA). The MRTU constructs are regulated by a cis-regulating element (promoter). […] A major difference between the CIS and TRANS system is that in CIS activities of endogenous TFs are measured, whereas the TRANS assay evaluates changes in activities of exogenous, chimeric NR-Gal4 proteins. […] At the end of 24 hour incubation, total RNA was isolated using TriZol reagent (Invitrogen). The isolated RNA is then reverse-transcribed using oligo(dT) primer and Mo-MLV reverse transcriptase (Invitrogen) with DNAse I (Ambion) treatment for 30 min. The one-tenth of the produced cDNA was amplified by PCR using Taq DNA polymerase (Invitrogen) and two reporter sequence-specific primers. The PCR products were fluorescently labeled by primer extension with 6-arboxyfluorescein (6-FAM) 5'-labeled reporter sequence-specific primer (2 min at 95 C, 20 s at 68 C and 10 min at 72 C) and these products were digested with 5U of HpaI (New England Biolabs) for 2h at 37 C. The fragments were purified using Qiaquick PCR columns (Qiagen), analyzed on an ABI 3130xL genetic analyzer (Applied Biosystems) with peak positions identified by using a set of X-rhodamine (ROX)-labeled MapMarker1000 molecular weight standards (BioVentures). The raw capillary electrophoresis data was processed using Attagraph software (Attagene).

Structure (SMILES)	outcome	AC50
C#C[C@]1(O)CC[C@H]2[C@@H]3CCC4=CC(=O)CC[C@@H]4[C@H]3CC[C@@]21CC	inactive	27.6 µM (active)
CCCCCOC(=O)COc1cc(N2C(=O)C3=C(CCCC3)C2=O)c(F)cc1Cl	inactive	
C[C@]12CC[C@@H]3c4ccc(O)cc4C[C@@H](CCCCCCCCCS(=O)CCCC(F)(F)C(F)(F)F)[C@H]3[C@@H]1CC[C@@H]2O (stereo not given in full)	inactive	1 µM (active) and 1.5 µM (active)
CCCOC(=O)NCCCN(C)C	inactive	
N#CSCSc1nc2ccccc2s1	inactive	
O=C(O)C1(C(=O)Nc2ccc(Cl)cc2Cl)CC1	inactive	
C=CCOC(Cn1ccnc1)c1ccc(Cl)cc1Cl (stereo not given)		3.43 µM (active)
COCCO	inactive	
COC(=O)c1ccc(I)cc1S(=O)(=O)NC(=O)Nc1nc(C)nc(OC)n1	inactive	
c1ccc(Nc2ccccc2)cc1	inactive	100 µM (active)
CCCCCCC(C)OC(=O)COc1nc(F)c(Cl)c(N)c1Cl (stereo not given)	inactive	
CCCCC(CC)CN1C(=O)C2C3C=CC(C3)C2C1=O (stereo not given)		23.8 µM (active)
CCOC(=O)c1ccc(O)cc1	inactive	42.8 µM (active)
S=C(S)NCCNC(=S)S.[Mn+2].[S-]C([S-])=NCCN=C([S-])[S-].[Zn+2]	inactive	30.3 µM (active) and 11.4 µM (active)
CC1(C)C(C=C(Cl)Cl)C1C(=O)OCc1cccc(Oc2ccccc2)c1 (stereo not given)		10 µM (active)
C#CCOC(=O)[C@@H](C)Oc1ccc(Oc2ncc(Cl)cc2F)cc1	inactive	

Structure (SMILES)	outcome	AC50
COc1nc(C)nc(NC(=O)NS(=O)(=O)c2ccccc2OCCCl)n1	inactive	
CCN(Cc1c(F)cccc1Cl)c1c([N+](=O)[O-])cc(C(F)(F)F)cc1[N+](=O)[O-]		1.87 µM (active)
O=C(c1ccccc1)C1CCCCC1	inactive	42.8 µM (active)
COc1c(Cl)ccc(Cl)c1C(=O)O	inactive	
CCCOC(=O)c1ccc(C(=O)OCCC)nc1	inactive	
S=C([S-])NCCNC(=S)[S-].[Mn+2]	inactive	
CCOC(=O)C(C)Oc1ccc(Oc2cnc3cc(Cl)ccc3n2)cc1 (stereo not given)	inactive	
Oc1ccc(C(c2ccc(O)cc2)C(Cl)(Cl)Cl)cc1		0.497 µM (active)
CCCN(CCC)C(=O)SCC	inactive	
CCCCC(CC)COC(=O)c1ccccc1C(=O)O (stereo not given)	inactive	
CCNc1nc(N)nc(Cl)n1	inactive	
N[C@@H](Cc1cc(I)c(Oc2ccc(O)c(I)c2)c(I)c1)C(=O)O	inactive	
CCC(C)OC(=O)N1CCCCC1CCO (stereo not given)	inactive	46.5 µM (active)
CC(=O)[C@H]1CC[C@H]2[C@@H]3CCC4=CC(=O)CC[C@]4(C)[C@H]3CC[C@]12C		26.5 µM (active) [middle of 4 runs]
CC(C)CCCCCCc1ccc(O)cc1	inactive	2.96 µM (active) and 11.1 µM (active) and 10.3 µM (active)
O=C(O)c1ccccc1	inactive	
